Test results: ChEMBL document CHEMBL4888484, “Replenishing the malaria drug discovery pipeline: Screening and hit evaluation of the MMV Hit Generation Library 1 (HGL1) against asexual blood stage Plasmodium falciparum ,using a nano luciferase reporter read-out” (2022)
Hit rate of the full screen: of about 150,000 compounds, about 540 (0.36%) showed an effect of 50% or more. The entries come from a sample that favours strong results as a whole.

Tested on: Plasmodium falciparum
Test: Primary screen in NF54 nanoGlo assay, in single point, at 2uM, 72h; a lower Z score goes with more inhibition
Assay type: functional, Erythrocyte
Conditions: timepoint 72 hour

SMILES | % Inhibition [%] | Z score
Cc1ccc(N2CCC(NCCCn3cccn3)CC2)cc1Cl | -5 | 0.81
O=C(Cn1nnc2ccccc21)N(Cc1cccnc1)C1(C(=O)Nc2ccc3c(c2)OCO3)CCCCC1 | 36 | -0.52
CC(=O)c1cccc(NC(=O)[C@@]23CCC(=O)N2c2ccccc2C(=O)N3C)c1 | 84 | -11.29
O=C1CC[C@H](C(=O)N2CCCCO2)CN1CCN1CCOCC1 | -15 | 1.87
CC(=O)N1CCN(C(=O)NCc2cc(F)ccc2C)C[C@@H](O)C1 | -9 | 0.8
Oc1ccc2cc(CN3CCC[C@H](CN4CCCC4)C3)ccc2c1 | 97 | -3
COc1cccc(C2c3[nH]c4ccccc4c3C[C@H]3C(=O)N(C4CCN(Cc5ccccc5)CC4)CC(=O)N23)c1 (some centres undefined) | 15 | -1.95
O=C1Cc2cc(S(=O)(=O)Nc3ccccc3C(=O)NCc3ccco3)ccc2N1 | -32 | 3.76
Cn1n[n+](CCCCC(Cl)(Cl)Cl)c2ccccc21 | 65 | -4.82
Cc1cccc(OC2CN([C@@H](C)CCN(C)C)C2)c1 | -19 | 2.04
CCOC(=O)c1cn(CC)c2cc(NC3CCCCC3)c(F)cc2c1=O | 67 | -12.03
O[C@@H](CNc1ncnc2sccc12)c1ccc(Cl)c(F)c1 | 28 | -3.21
CCN(CC)C(=O)c1cnc2snc(C)c2c1N1CCC(C(=O)Nc2c(C)cc(C)cc2C)CC1 | 54 | -10.3
N#CC(c1nc2ccccc2s1)c1nc2ccccc2s1 | 60 | 0.46
COc1cccc(C(=O)C[n+]2cc(-c3ccc(Br)cc3)n(C)c2N)c1 | 35 | -0.41
CC1CCN(c2nccnc2Oc2ccc(C(=O)NCc3ccco3)cc2)CC1 | -1 | 0.13
Cc1cc(C)nc(NCCC[C@H]2CCCCO2)n1 | 54 | 0.94
Cc1ccc(C)c(-c2cnn(CC3CC3)c2)c1 | 0 | 0.02
COc1ccccc1C(=O)NC1=NN2C(=NC(c3ccc(Cl)cc3)=C[C@H]2c2ccccc2)N1 | -8 | 0.83
COc1ccc([C@H]2CC(=O)Nc3cccc4c3c2cn4Cc2ccccc2)cc1 | -4 | 0.51
Cc1ccc(N2C(=O)C[C@]3(CC3(c3ccccc3)c3ccccc3)C2=O)cc1 | 73 | -0.64

SMILES | % Inhibition [%] | Z score
Cc1ccccc1Cc1c(C)[nH]c2[nH]n(-c3ccccc3)c(=O)c2c1=O | 10 | -1.18
O=C(NCCc1n[nH]c(=O)[nH]1)c1c(F)cc(Br)cc1F | -3 | 0.32
CC(C)(N)c1ccc(Cl)c(Cl)c1 | -9 | 1.19
CCc1cccc(C)c1NC(=O)Cn1cc(-c2ccccc2)c2ncn(CC)c(=O)c21 | 4 | -0.57
CN1CCC(Oc2cc(NC(=O)c3cscn3)ccn2)CC1 | -16 | 1.85
Clc1cccc(CNCCCNc2ccncc2)c1Cl | 67 | -8.81
CC(=O)c1ccccc1C(=O)NCCCc1ncc[nH]1 | -9 | 1.13
Cc1nonc1CN1CC[C@@]2(CCCN(C3CCCCC3)C2=O)C1 | -1 | 0.17
CNC(=O)[C@H](CNC(=O)c1ccc(=O)[nH]n1)Cc1ccc(F)cc1C | -8 | 1.4
Cn1ncc2c1CCC[C@@H]2NCCc1ccccc1O | -5 | 0.59
CCCCN(C1CCCCCC1)S(=O)(=O)N1CCC[C@@H]1COC | 3 | -0.54
CCN(CC)CCNCc1cccc(Cl)c1Cl | -2 | 0.28
CCC(C)C(NC(=O)C1CCC(C)CC1)C(=O)NC1CCN(Cc2ccccc2)CC1 (centres undefined) | -3 | 0.32
Cc1ccc(CN2CCN(CC(=O)Nc3cc(C)on3)C(=O)C2=O)cc1 | 0 | -0.03
Cc1ccc2c(C3=CCN(C(=O)c4cnc5[nH]c(=O)[nH]c(=O)c5c4)CC3)c[nH]c2c1 | 6 | -1.15
CN1C(=O)[C@@H]2CCCCN2c2ccc(C(=O)N3CCN(C(=O)c4ccco4)CC3)cc21 | 1 | -0.14
Cc1n[nH]c(=O)c2c1cnn2-c1ccccc1 | 21 | -2.61
CCN(CC(=O)N1CCCNC(=O)[C@@H]1C)c1ccccc1 | -10 | 1.27
C[C@]1(c2cnccn2)NC(=O)N(Cc2cc(F)ccc2OC(F)F)C1=O | -4 | 0.57
NC(=O)Cc1ccc(Cl)cc1Cl | -10 | 1.37
O=C(NCCn1ccnc1)c1[nH]nc(C2CC2)c1Cl | -9 | 1.61

SMILES | % Inhibition [%] | Z score
CC(=O)[C@H](C)n1nc(C2CC2)ccc1=O | -17 | 2.21
CC(NCc1ccc(Br)c2cccnc12)C1CCOC1 (centres undefined) | -5 | 0.52
CCOc1cc(C(=O)Nc2ccc3nc4c(c(Nc5ccc(OC)c(OC)c5)c3c2)CCCC4)cc(OCC)c1OCC | 93 | -11.16
COc1cc(C)c(S(=O)(=O)N2CCc3cc4ccccc4nc32)cc1C | -10 | 1.11
O=C1CCN(Cc2cc3cc4c(cc3nc2-c2ccc(Cl)cc2)OCO4)CCN1 | 2 | -0.18
CCc1nnc(NCC(C)(C)CCS(C)(=O)=O)c(C#N)c1CC | 2 | -0.31
Cc1ccsc1CN(CCN1CCOCC1)[C@H]1CCCNC1 | -5 | 0.7
COCCN1CCC(CN(Cc2ccncc2)Cc2cc(C)c(C)o2)CC1 | -30 | 4.08
Cc1c(C(=O)NC2CC2)cc(-c2ccccc2)n1C | 55 | 0.53
O=C(Nc1nc(C(=O)N2CCN(c3ncccn3)CC2)co1)c1ccsc1 | -2 | 0.31
CS(=O)(=O)N1CCN(S(=O)(=O)N2CCN(c3ccccc3Cl)CC2)CC1 | 5 | -0.74
Cc1cccn(CC(=O)N2CCC(=O)[C@@H](C)C2)c1=O | 2 | -0.36
Oc1ccc(-c2cc(O)cc(CC[C@H]3CCCCN3)c2)nc1 | -14 | 1.77
Cc1cc([C@H](Nc2ccccn2)c2ccccc2)c(NC(=O)c2ccccc2)s1 | 31 | -0.7
Cn1c(-c2ccccc2)cn2cc(-c3ccc(Cl)cc3)nc12 | 54 | -1.03
CCN1CCN(c2ccc(C(=O)Nc3cccc(-c4ccc5c(c4)CCO5)c3)cc2F)CC1 | 18 | -2.82
Cc1nn(CCO)c(C)c1[C@@H]1NCCc2[nH]cnc21 | -16 | 2.3
CCCC1CCC(c2ccc(OC(=O)c3cccc(C(=O)OC)n3)cc2)CC1 (centres undefined) | -10 | 1.93
CC(=O)N(CC[C@]1(Cc2ccccc2Cl)CCOC(C)(C)C1)Cc1ccco1 | 32 | 1.22
N#Cc1cccc(-c2ccnc(N[C@H]3CO[C@H]4[C@@H]3OC[C@@H]4NC(=O)c3ccc(C(F)(F)F)cc3)n2)c1 | -7 | 1.07
CC(C)N1CC[C@H](NCCc2ccccc2)C1 | -6 | 0.77

SMILES | % Inhibition [%] | Z score
COc1ccc(C(=O)N2CCN(C(=O)c3cccnc3)[C@@H](C(=O)N[C@H]3CCCNC3=O)C2)cc1 | -7 | 1.08
CCOC1(c2nc(Cc3conc3C)no2)CCCC1 | 6 | -0.78
Cc1ccc(N2CCCC2=O)cc1NC(=O)N1CCC(c2n[nH]cc2C)CC1 | -8 | 1.78
O=C(CCOc1ccc(F)c(Cl)c1)NCc1cccnc1 | 15 | -2.11
CCCc1nc(CN2CCc3ccc(F)cc3C2)no1 | -4 | 0.53
COc1ccc(CC(=O)Nc2cc(C)n(-c3cccc(Cl)c3)n2)cc1 | 80 | -8.55
Cc1ccc(-c2cc(C(=O)Nc3ncccc3Cl)c3ccccc3n2)s1 | 3 | -0.34
OC1=Nc2c(ncn2-c2cccnc2)[C@@H](c2ccc(F)c(F)c2)C1 | 0 | -0.05
COc1ccc(C(=O)N[C@H]2CCN(c3cc(-c4ccc(Cl)cc4)n[nH]3)C2)c(C)c1 | -20 | 2
CCc1ccc([C@H]2NCCc3[nH]cnc32)nc1 | 55 | -5.21
CC(NCC1COC(C)(C)O1)c1cc(Cl)c(N)c(Cl)c1 (centres undefined) | 2 | -0.28
CCc1nn(C)c(OC)c1CNC(=O)N[C@@H]1Cc2ccccc2[C@H]1O | -13 | 1.27
COc1ccc(C(=O)c2ccccc2C(=O)Nc2cn[nH]c2)cc1 | -8 | 1.57
COC[C@H](NCCc1cc(F)cc2c1OCOC2)C1CC1 | 63 | -8.98
Cn1nc(N2CC[C@H](NC(=O)C3CCCCC3)C2)ccc1=O | -6 | 0.81
CC(C)CC[C@@H](CCNCc1ccccn1)c1ccc(Cl)cc1 | 25 | -3.14
Oc1cccc(CNc2cccc3cccnc23)c1 | 27 | -3.62
CC(C)(C[C@H]1CCCN(C(=O)C2(C)CCCC2)C1)C(N)=O | -4 | 0.57
CCOc1ccc(S(=O)(=O)N[C@H]2CC[C@@H](CC(=O)O)C2)c(C)c1 | -1 | 0.16
